Reference: PubChem BioAssay (EPA / NIEHS)
Values joined by “and” are separate entries in the source; they are usually repeats but may differ in a detail not shown here. Identical values can stand only once. A structure can be active in one record and inactive in another. Active and inactive are the calls of the source. How the source made its calls: active means hit-call score of the fitted dose curve at least 0.9, where 1 is the maximum; inactive means score below 0.9.

Columns and labels:
[1] = read-out: Urokinase-type plasminogen activator receptor (uPAR), PLAUR (gene 5329); experiment: BSK_4H_uPAR: BioMAP Diversity Plus: 4H Assay for Urokinase-type plasminogen activator receptor (uPAR) Biomarker Activity (AID 2283030); details: primary human endothelial cells (HUVEC); actives raise or lower the signal
Method in brief: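 Cell-surface uPAR ELISA signal, measured 24 h after dosing human umbilical vein endothelial cells, was analyzed with bidirectional fitting relative to DMSO. Parallel SRB staining of total protein tracked overt cytotoxicity.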

[2] = read-out: Vascular endothelial growth factor receptor 2 (Homo sapiens) (UniProt P35968); experiment: BSK_4H_VEGFRII: BioMAP Diversity Plus: 4H Assay for Vascular endothelial growth factor receptor 2 (VEGFR2) Biomarker Activity (AID 2283031); details: primary human endothelial cells (HUVEC); actives raise or lower the signal
Method in brief: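 ELISA read-out of VEGFRII in primary human umbilical vein endothelium, taken 24 h after chemical treatment. Responses are expressed relative to DMSO, with bidirectional fitting.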

[3] = read-out: Human Leukocyte Antigen - DR isotype (HLADR), HLA-DRA (gene 3122); experiment: BSK_BE3C_HLADR: BioMAP Diversity Plus: BE3C Assay for Human Leukocyte Antigen - DR isotype (HLADR) Biomarker Activity (AID 2283032); details: primary human bronchial epithelial cells; actives raise or lower the signal
Method in brief: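 Signal came from an ELISA for HLA-DR in human bronchial epithelial primary cells harvested 24 h after treatment; gain- and loss-of-signal fitting used DMSO controls as reference.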

[4] = read-out: Vascular cell adhesion molecule 1 (VCAM1), VCAM1 (gene 7412); experiment: BSK_4H_VCAM1: BioMAP Diversity Plus: 4H Assay for Vascular cell adhesion molecule 1 (VCAM1) Biomarker Activity (AID 2283033); details: primary human endothelial cells (HUVEC); actives raise or lower the signal
Method in brief: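 Endpoint derived from bidirectional fitting against DMSO controls of VCAM-1 ELISA signal in umbilical vein endothelial cells sampled at 24 h following treatment.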

[5] = read-out: Interferon-gamma inducible Protein 10 (IP10), CXCL10 (gene 3627); experiment: BSK_BE3C_IP10: BioMAP Diversity Plus: BE3C Assay for Interferon-gamma inducible Protein 10 (IP10) Biomarker Activity (AID 2283034); details: primary human bronchial epithelial cells; actives raise or lower the signal
Method in brief: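 Using primary human bronchial epithelial cultures, the assay captures IP-10 by ELISA one day (24 h) after exposure. Parallel SRB staining of total protein flags overt cytotoxicity. Fits run bidirectionally relative to DMSO.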

[6] = read-out: Monokine induced gamma interferon (MIG), CXCL9 (gene 4283); experiment: BSK_BE3C_MIG: BioMAP Diversity Plus: BE3C Assay for Monokine induced gamma interferon (MIG) Biomarker Activity (AID 2283035); details: primary human bronchial epithelial cells; actives raise or lower the signal;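 further: MIG protein measured by ELISA in BE3C cultures after 24 h of dosing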
Method in brief: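 Primary human bronchial epithelial cells treated for 24 h; MIG levels measured by ELISA, fitted bidirectionally versus DMSO. Parallel SRB total-protein staining assessed cytotoxicity.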

[7] = read-out: Plasminogen activator inhibitor-1 (PAI1), SERPINE1 (gene 5054); experiment: BSK_BE3C_PAI1: BioMAP Diversity Plus: BE3C Assay for Plasminogen activator inhibitor-1 (PAI1) Biomarker Activity (AID 2283037); details: primary human bronchial epithelial cells; actives raise or lower the signal
Method in brief: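 PAI-1 biomarker levels in treated human bronchial epithelial cells are determined by ELISA at 24 h. Both increases and decreases relative to DMSO are fitted.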

[8] = read-out: urokinase plasminogen activator (uPA), PLAU (gene 5328); experiment: BSK_BE3C_uPA: BioMAP Diversity Plus: BE3C Assay for urokinase plasminogen activator (uPA) Biomarker Activity (AID 2283038); details: primary human bronchial epithelial cells; actives raise or lower the signal;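 further: uPA protein level quantified by ELISA in cell cultures; uPA read one day after compound addition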
Method in brief: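 Bronchial epithelial cells (human, primary); chemical 24 h; uPA by ELISA; bidirectional fit vs DMSO. SRB (0.1%, after 10% TCA fixation, 560 nm) in parallel cultures for cytotoxicity.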

[9] = read-out: Urokinase-type plasminogen activator receptor (uPAR), PLAUR (gene 5329); experiment: BSK_BE3C_uPAR: BioMAP Diversity Plus: BE3C Assay for Urokinase-type plasminogen activator receptor (uPAR) Biomarker Activity (AID 2283039); details: primary human bronchial epithelial cells; actives raise or lower the signal
Method in brief: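 A uPAR ELISA serves as the readout, taken 24 h after treating primary human bronchial epithelial cells. Responses in either direction are fitted against DMSO, which defines baseline activity.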

[10] = read-out: Interleukin-6 (IL6), IL6 (gene 3569); experiment: BSK_CASM3C_IL6: BioMAP Diversity Plus: CASM3C Assay for Interleukin-6 (IL6) Biomarker Activity for (AID 2283040); details: primary human coronary artery smooth muscle cells; actives raise or lower the signal
[11] = read-out: Tissue plasminogen activator (tPA), PLAT (gene 5327); experiment: BSK_BE3C_tPA: BioMAP Diversity Plus: BE3C Assay for Tissue plasminogen activator (tPA) Biomarker Activity (AID 2283041); details: primary human bronchial epithelial cells; actives raise or lower the signal
Method in brief: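 Bidirectional curve fitting relative to DMSO defined activity, with tPA detected by ELISA in chemically treated human bronchial epithelial primary cells at 24 hours.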

[12] = read-out: Interleukin-8 (IL8), CXCL8 (gene 3576); experiment: BSK_CASM3C_IL8: BioMAP Diversity Plus: CASM3C Assay for Interleukin-8 (IL8) Biomarker Activity (AID 2283042); details: primary human coronary artery smooth muscle cells; actives raise or lower the signal;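 further: IL-8 protein level quantified by ELISA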
[13] = read-out: Human Leukocyte Antigen - DR isotype (HLADR), HLA-DRA (gene 3122); experiment: BSK_CASM3C_HLADR: BioMAP Diversity Plus: CASM3C Assay for Human Leukocyte Antigen - DR isotype (HLADR) Biomarker Activity (AID 2283043); details: primary human coronary artery smooth muscle cells; actives raise or lower the signal;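 further: cell-surface HLA-DR protein level quantified by ELISA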
[14] = read-out: Macrophage colony-stimulating factor (MCSF), CSF1 (gene 1435); experiment: BSK_CASM3C_MCSF: BioMAP Diversity Plus: CASM3C Assay for Macrophage colony-stimulating factor (MCSF) Biomarker Activity (AID 2283044); details: primary human coronary artery smooth muscle cells; actives raise or lower the signal;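 further: M-CSF protein amount quantified by ELISA after 24 h exposure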
[15] = read-out: Low-density lipoprotein receptor (LDLR), LDLR (gene 3949); experiment: BSK_CASM3C_LDLR: BioMAP Diversity Plus: CASM3C Assay for Low-density lipoprotein receptor (LDLR) Biomarker Activity (AID 2283045); details: primary human coronary artery smooth muscle cells; actives raise or lower the signal;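 further: LDLR protein level on the cell surface quantified by ELISA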
[16] = read-out: Monocyte Chemoattractant Protein-1 (MCP1), CCL2 (gene 6347); experiment: BSK_CASM3C_MCP1: BioMAP Diversity Plus: CASM3C Assay for Monocyte Chemoattractant Protein-1 (MCP1) Biomarker Activity (AID 2283046); details: primary human coronary artery smooth muscle cells; actives raise or lower the signal;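 further: MCP-1 level quantified by ELISA 24 h after dosing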
[17] = BSK_CASM3C_Proliferation: Cell Proliferation Assessment in the BioMAP Diversity Plus: CASM3C Assay (AID 2283047); details: primary human coronary artery smooth muscle cells;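 further: sulforhodamine B total protein stain as relative cell number at 560 nm; sub-confluent cells exposed 48 h before staining; fitted both ways against DMSO so gain or loss of cell number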
[18] = read-out: Monokine induced gamma interferon (MIG), CXCL9 (gene 4283); experiment: BSK_CASM3C_MIG: BioMAP Diversity Plus: CASM3C Assay for Monokine induced gamma interferon (MIG) Biomarker Activity (AID 2283048); details: primary human coronary artery smooth muscle cells; actives raise or lower the signal
[19] = read-out: serum amyloid A (SAA), SAA1 (gene 6288); experiment: BSK_CASM3C_SAA: BioMAP Diversity Plus: CASM3C Assay for serum amyloid A (SAA) Biomarker Activity (AID 2283049); details: primary human coronary artery smooth muscle cells; actives raise or lower the signal;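 further: SAA protein level quantified by ELISA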
[20] = read-out: Transforming growth factor beta 1 (TGFb1), TGFB1 (gene 7040); experiment: BSK_BE3C_TGFb1: BioMAP Diversity Plus: BE3C Assay for Transforming growth factor beta 1 (TGFb1) Biomarker Activity (AID 2283036;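 further: TGF-b1 protein level measured by ELISA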); details: primary human bronchial epithelial cells; actives raise or lower the signal
Method in brief: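 In this human primary bronchial epithelial system, an ELISA quantified TGF-b1 one day after dosing. Endpoint changes in either direction were fitted relative to DMSO.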

Measured: AC50

O=C(Cl)C(F)(F)C(F)(F)C(F)(F)C(F)(F)C(F)(F)C(F)(F)F
inactive: [1] | [2] | [3] | [4] | [5] | [6] | [7] | [8] | [9] | [10] | [11] | [12] | [13] | [14] | [15] | [16] | [17] | [18] | [19]

Cc1cnccn1
active: [17] 0.196 µM
inactive: [1] | [2] | [3] | [4] | [5] | [6] | [20] | [7] | [8] | [9] | [10] | [11] | [12] | [13] | [14] | [15] | [16] | [18] | [19]

O=C(Cl)C(F)(F)C(F)(F)C(F)(F)C(F)(F)C(F)(F)C(F)(F)C(F)(F)F
inactive: [1] | [2] | [3] | [4] | [5] | [7] | [8] | [9] | [10] | [11] | [12] | [13] | [14] | [15] | [16] | [17] | [18] | [19]
active: [5] 19.8 µM

CCOC(=O)CC(=O)C(F)(F)C(F)(F)F
active: [1] 15.1 µM
inactive: [1] | [2] | [3] | [4] | [5] | [7] | [8] | [9] | [10] | [11] | [12] | [13] | [14] | [15] | [16] | [17] | [18] | [19]

CO[Si](C)(CCC(F)(F)C(F)(F)C(F)(F)C(F)(F)C(F)(F)C(F)(F)F)OC
inactive: [1] | [2] | [3] | [4] | [5] | [6] | [7] | [8] | [9] | [10] | [11] | [12] | [13] | [14] | [15] | [16] | [17] | [18] | [19]

NS(=O)(=O)C(F)(F)C(F)(F)C(F)(F)C(F)(F)C(F)(F)C(F)(F)F
active: [4] 30 µM | [5] 30 µM and 24.4 µM | [7] 7.32 µM | [9] 41.8 µM | [11] 49 µM and 47.5 µM
inactive: [1] | [2] | [3] | [4] | [7] | [8] | [9] | [10] | [12] | [13] | [14] | [15] | [16] | [17] | [18] | [19]
